Assay results taken from PubChem BioAssay AID1159580 (chemical genetic matrix, 2015).
Where “and” joins values, the source holds several entries; their conditions need not be identical. Identical values can stand only once. The whole screen tested about 5,500 compounds, of which about 2,000 (36%) were called active. Not shown: some 18% with an inconclusive outcome. No stated cut-off is given here; in the data, active means normalized growth mostly below about 0.91 (no sharp cut-off); inconclusive means no clear call, values can overlap the other calls; inactive means mostly above about 0.92. Some of the results follow.

Experiment: chemical genetic growth profiling, strain panel (AID 1159580);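 further: tested at 20 µM; growth read once vehicle control cultures reached saturation at 30 °C; 1 = growth at the plate median or of vehicle wells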
Conditions: S. cerevisiae deletion strains, growth OD

Measured: normalized growth

C[C@H]1O[C@@H](O[C@H]2[C@@H](O)C[C@H](O[C@H]3[C@@H](O)C[C@H](O[C@H]4CC[C@]5(C)C6CC[C@]7(C)[C@@H](C8=CC(=O)OC8)CC[C@]7(O)C6CC[C@@H]5C4)O[C@@H]3C)O[C@@H]2C)C[C@H](O)[C@@H]1O (some centres not stated)
inactive: locus YAL021C, strain ccr4, stronger effect = lower value 0.984 | locus YAL026C, strain drs2, stronger effect = lower value 0.965 | locus YAL030W, strain snc1, stronger effect = lower value 0.964 | locus YBL061C, strain skt5, stronger effect = lower value 0.975 | locus YBR009C, strain hhf1, stronger effect = lower value 0.968 | locus YBR021W, strain FUR4, stronger effect = lower value 0.968 | locus YBR023C, strain chs3, stronger effect = lower value 0.957 | locus YBR171W, strain sec66, stronger effect = lower value 0.98 | locus YBR229C, strain ROT2, stronger effect = lower value 0.982 | locus YBR231C, strain swc5, stronger effect = lower value 0.979 | locus YBR279W, strain paf1, stronger effect = lower value 0.967 | locus YCL011C, strain gbp2, stronger effect = lower value 0.951 | locus YCL016C, strain dcc1, stronger effect = lower value 0.921 | locus YCL029C, strain bik1, stronger effect = lower value 0.976 | locus YCL061C, strain MRC1, stronger effect = lower value 1.01 | locus YCL069W, strain vba3, stronger effect = lower value 0.969 | locus YCR088W, strain abp1, stronger effect = lower value 0.99 | locus YDL005C, strain med2, stronger effect = lower value 1.01 | locus YDL035C, strain GPR1, stronger effect = lower value 1.03 | locus YDL040C, strain nat1, stronger effect = lower value 0.975 | locus YDL074C, strain BRE1, stronger effect = lower value 0.982 | locus YDL101C, strain DUN1, stronger effect = lower value 0.987 | locus YDL134C, strain PPH21, stronger effect = lower value 1.02 | locus YDL185W, strain tfp1, stronger effect = lower value 1 | locus YDL192W, strain arf1, stronger effect = lower value 1 | locus YDR001C, strain nth1, stronger effect = lower value 0.968 | locus YDR069C, strain doa4, stronger effect = lower value 1.02 | locus YDR101C, strain arx1, stronger effect = lower value 1.01 | locus YDR137W, strain rgp1, stronger effect = lower value 0.976 | locus YDR159W, strain sac3, stronger effect = lower value 0.948 | locus YDR162C, strain NBP2, stronger effect = lower value 1.01 | locus YDR195W, strain ref2 1.03 | locus YDR297W, strain sur2, stronger effect = lower value 0.986 | locus YDR318W, strain mcm21, stronger effect = lower value 0.989 | locus YDR334W, strain swr1, stronger effect = lower value 0.983 | locus YDR335W, strain msn5, stronger effect = lower value 0.984 | locus YDR388W, stronger effect = lower value 0.986 | locus YDR392W, strain spt3, stronger effect = lower value 0.931 | locus YDR502C, strain sam2, stronger effect = lower value 0.993 | locus YEL003W, strain gim4, stronger effect = lower value 0.989 | locus YEL037C, strain rad23, stronger effect = lower value 0.976 | locus YEL061C, strain CIN8 (second series), stronger effect = lower value 0.971 | locus YEL061C, strain CIN8, stronger effect = lower value 0.999 | locus YER015W, strain faa2, stronger effect = lower value 0.977 | locus YER016W, strain bim1, stronger effect = lower value 0.98 | locus YER110C, stronger effect = lower value 0.989 | locus YER111C, strain swi4, stronger effect = lower value 0.969 | locus YER155C, strain BEM2 (second series), stronger effect = lower value 1.03 | locus YER155C, strain BEM2, stronger effect = lower value 0.988 | locus YER167W, strain BCK2, stronger effect = lower value 1 | locus YFR010W, strain ubp6, stronger effect = lower value 1 | locus YGL078C, strain dbp3, stronger effect = lower value 0.983 | locus YGL086W, strain mad1, stronger effect = lower value 1.02 | locus YGL167C, strain pmr1, stronger effect = lower value 1 | locus YGL173C, strain kem1, stronger effect = lower value 0.972 | locus YGL227W, strain vid30, stronger effect = lower value 0.989 | locus YGL240W, strain doc1, stronger effect = lower value 1.05 | locus YGL248W, strain PDE1, stronger effect = lower value 0.959 | locus YGR135W, strain pre9, stronger effect = lower value 0.965 | locus YGR252W, strain gcn5, stronger effect = lower value 0.967 | locus YHR013C, strain ard1, stronger effect = lower value 0.984 | locus YHR027C, strain rpn1, stronger effect = lower value 0.996 | locus YHR030C, strain SLT2, stronger effect = lower value 1 and 1.02 | locus YHR079C, strain IRE1 (second series), stronger effect = lower value 0.982 | locus YHR079C, strain IRE1, stronger effect = lower value 1.03 | locus YHR094C, strain hxt1, stronger effect = lower value 0.978 | locus YHR129C, strain ARP1, stronger effect = lower value 1 | locus YHR142W, strain chs7, stronger effect = lower value 0.926 | locus YHR200W, strain rpn10, stronger effect = lower value 0.999 | locus YIL066C, strain RNR3, stronger effect = lower value 0.993 | locus YIL073C, strain SPO22, stronger effect = lower value 0.936 | locus YIL125W, strain kgd1, stronger effect = lower value 0.985 | locus YIR030C, strain dcg1, stronger effect = lower value 0.976 | locus YJL092W, strain hpr5, stronger effect = lower value 0.981 | locus YJL095W, strain BCK1 (second series), stronger effect = lower value 0.991 | locus YJL095W, strain BCK1, stronger effect = lower value 0.953 and 1.05 | locus YJL115W, strain asf1, stronger effect = lower value 0.965 | locus YJL129C, strain trk1, stronger effect = lower value 0.988 | locus YJL134W, strain LCB3, stronger effect = lower value 0.995 | locus YJL154C, strain vps35, stronger effect = lower value 0.979 | locus YJL164C, strain tpk1, stronger effect = lower value 0.962 | locus YJL166W, strain qcr8, stronger effect = lower value 1.03 | locus YJL168C, strain set2, stronger effect = lower value 0.981 | locus YJL187C, strain SWE1 (second series), stronger effect = lower value 0.974 | locus YJR043C, strain POL32, stronger effect = lower value 1.04 | locus YJR066W, strain TOR1, stronger effect = lower value 0.958 | locus YKL009W, strain mrt4, stronger effect = lower value 0.978 | locus YKL068W, stronger effect = lower value 0.989 | locus YKL085W, strain MDH1 (second series), stronger effect = lower value 0.963 | locus YKL085W, strain MDH1, stronger effect = lower value 0.963 | locus YKL160W, strain elf1, stronger effect = lower value 0.985 | locus YKR001C, strain vps1, stronger effect = lower value 0.976 | locus YKR026C, strain gcn3, stronger effect = lower value 0.977 | locus YKR091W, strain srl3, stronger effect = lower value 0.967 | locus YLL001W, strain dnm1, stronger effect = lower value 0.989 | locus YLL026W, stronger effect = lower value 0.977 | locus YLL041C, strain sdh2, stronger effect = lower value 0.981 | locus YLR027C, strain aat2, stronger effect = lower value 0.979 | locus YLR039C, strain RIC1, stronger effect = lower value 0.999 | locus YLR058C, strain SHM2, stronger effect = lower value 0.978 | locus YLR102C, strain apc9, stronger effect = lower value 0.979 | locus YLR113W, strain HOG1, stronger effect = lower value 1.03 | locus YLR221C, strain rsa3, stronger effect = lower value 0.954 | locus YLR258W, strain gsy2, stronger effect = lower value 0.96 | locus YLR262C, strain YPT6 (second series), stronger effect = lower value 0.997 | locus YLR262C, strain YPT6, stronger effect = lower value 0.992 | locus YLR268W, strain sec22, stronger effect = lower value 0.988 | locus YLR320W, strain mms22, stronger effect = lower value 0.928 | locus YLR330W, strain CHS5, stronger effect = lower value 1 | locus YLR342W, strain FKS1 (second series), stronger effect = lower value 1.04 | locus YLR342W, strain FKS1, stronger effect = lower value 1 | locus YLR357W, strain rsc2, stronger effect = lower value 1.07 | locus YLR370C, strain arc18, stronger effect = lower value 0.956 | locus YLR371W, strain rom2, stronger effect = lower value 0.98 | locus YLR384C, strain iki3, stronger effect = lower value 0.954 | locus YLR418C, strain cdc73, stronger effect = lower value 0.928 | locus YML016C, strain PPZ1, stronger effect = lower value 1 | locus YML032C, strain rad52, stronger effect = lower value 0.996 | locus YML120C, strain ndi1, stronger effect = lower value 0.992 | locus YML124C, strain tub3, stronger effect = lower value 0.975 | locus YMR058W, strain fet3, stronger effect = lower value 1 | locus YMR078C, strain ctf18, stronger effect = lower value 0.967 | locus YMR125W, strain sto1, stronger effect = lower value 0.997 | locus YMR129W, stronger effect = lower value 0.973 | locus YMR205C, strain PFK2, stronger effect = lower value 0.924 | locus YMR223W, strain ubp8, stronger effect = lower value 0.966 | locus YMR231W, strain pep5, stronger effect = lower value 0.992 | locus YMR307W, strain GAS1, stronger effect = lower value 1.1 | locus YNL067W, strain RPL9B, stronger effect = lower value 0.981 | locus YNL071W, strain lat1, stronger effect = lower value 0.979 | locus YNL153C, strain GIM3, stronger effect = lower value 0.983 | locus YNL183C, strain NPR1, stronger effect = lower value 0.984 | locus YNL209W, strain ssb2, stronger effect = lower value 0.977 | locus YNL233W, strain BNI4, stronger effect = lower value 0.977 | locus YNL248C, strain rpa49, stronger effect = lower value 0.979 | locus YNL250W, strain rad50, stronger effect = lower value 0.997 | locus YNL271C, strain bni1, stronger effect = lower value 0.973 | locus YNL298W, strain CLA4, stronger effect = lower value 0.984 | locus YNL307C, strain MCK1, stronger effect = lower value 0.978 | locus YNL322C, strain KRE1 (second series), stronger effect = lower value 0.972 | locus YNR049C, strain mso1, stronger effect = lower value 0.977 | locus YNR052C, strain pop2, stronger effect = lower value 0.999 | locus YOL006C, strain TOP1, stronger effect = lower value 0.896 | locus YOL012C, strain htz1 0.968 | locus YOL147C, strain pex11, stronger effect = lower value 0.984 | locus YOR001W, strain rrp6, stronger effect = lower value 1.03 | locus YOR061W, strain CKA2, stronger effect = lower value 0.994 | locus YOR069W, strain VPS5, stronger effect = lower value 0.994 | locus YOR070C, strain gyp1, stronger effect = lower value 0.968 | locus YOR080W, strain dia2, stronger effect = lower value 0.982 | locus YOR083W, strain WHI5, stronger effect = lower value 0.967 | locus YOR106W, strain vam3, stronger effect = lower value 1 | locus YOR136W, strain idh2, stronger effect = lower value 0.985 | locus YOR144C, strain elg1, stronger effect = lower value 0.985 | locus YOR184W, strain ser1, stronger effect = lower value 0.963 | locus YOR231W, strain MKK1, stronger effect = lower value 1.01 | locus YOR265W, strain rbl2, stronger effect = lower value 0.988 | locus YOR270C, strain vph1, stronger effect = lower value 0.89 | locus YOR290C, strain snf2, stronger effect = lower value 0.944 | locus YOR316C, strain cot1, stronger effect = lower value 0.977 | locus YPL051W, strain arl3, stronger effect = lower value 1.01 | locus YPL078C, strain atp4, stronger effect = lower value 1.02 | locus YPL106C, strain sse1, stronger effect = lower value 0.989 | locus YPL240C, strain hsp82, stronger effect = lower value 0.999 | locus YPL241C, strain CIN2, stronger effect = lower value 1 | locus YPL256C, strain CLN2, stronger effect = lower value 1.02 | locus YPR119W, strain clb2, stronger effect = lower value 0.981 | locus YPR141C, strain kar3, stronger effect = lower value 0.953 | locus YPR163C, strain tif3, stronger effect = lower value 0.981 | locus YPR167C, strain met16, stronger effect = lower value 0.989 | strain wtn01, stronger effect = lower value 1
active: locus YGL253W, strain hxk2, stronger effect = lower value 0.761
